# A selection: hits, their analogues and other compounds. The true share with any hit is near 10%.
# Gal4-VP16 FLuc – counter-screen for ROR gamma inhibitors: Gal4-VP16 reporter. Drosophila S2 Gal4-VP16 UAS-luciferase, luminescence, 20 h. Potency, µM (titrated, usually from 53.6 µM), for the others: at the top dose activity, negative = inhibition, actives largely listed as inhibitors. hit rate 3.5% among 310,000. AID 2546;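 further: Gal4-VP16 expression switched on by copper sulfate through the metallothionein promoter; on the % scale 0 is the no-effect control and ±100 the full control effect; nearly all actives have a fitted effect of over 50% in size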
# ELG1 repair inh – blocks ELG1-dependent DNA repair in HEK293T cells. HEK293T ELG1-luciferase reporter, luminescence, 16 h; DNA damage induced by 5-fluorouridine. Potency, µM (series often up to 46.1 µM), without a hit: top-dose activity change, negative = inhibition, most hits filed as inhibitors. hit rate 2.3% among 330,000. AID 504467; further: on the % scale 0 is the no-effect control and ±100 the full control effect; nearly all actives have a fitted effect of over 55% in size
#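 5-Fluorouridine DNA damage + compound/DMSO, 2,000 cells/well, 16 h, 37 °C/5% CO2. ONE-Glo, 30 min RT, luminescence. Readout = decrease in reporter signal.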
# MCF10A rerep – DNA re-replication induction in MCF 10a cells. MCF 10A DNA re-replication, Hoechst nuclear intensity, 48 h. Potency, µM (series often up to 46.1 µM), for the others: at the top dose activity, positive = re-replication, hits mostly activators. hit rate 2.9% among 350,000. AID 624296; further: % of control where 0% means no effect; nearly all actives have a fitted effect of over 50% in size
# RORg inh – ROR gamma (mouse) transcription inhibition | P51450 | Drosophila S2 Gal4-RORgamma UAS-luciferase reporter, 20 h | Potency, µM (highest dose often 53.6 µM), without a hit: top-dose activity change, negative = inhibition, usual class: inhibitors | hit rate 5.4% among 310,000 | AID 2551; further: on the % scale 0 is the no-effect control and ±100 the full control effect; nearly all actives have a fitted effect of over 60% in size
# Target sequence (P51450 whole entry, looked up, the tested form may be a part): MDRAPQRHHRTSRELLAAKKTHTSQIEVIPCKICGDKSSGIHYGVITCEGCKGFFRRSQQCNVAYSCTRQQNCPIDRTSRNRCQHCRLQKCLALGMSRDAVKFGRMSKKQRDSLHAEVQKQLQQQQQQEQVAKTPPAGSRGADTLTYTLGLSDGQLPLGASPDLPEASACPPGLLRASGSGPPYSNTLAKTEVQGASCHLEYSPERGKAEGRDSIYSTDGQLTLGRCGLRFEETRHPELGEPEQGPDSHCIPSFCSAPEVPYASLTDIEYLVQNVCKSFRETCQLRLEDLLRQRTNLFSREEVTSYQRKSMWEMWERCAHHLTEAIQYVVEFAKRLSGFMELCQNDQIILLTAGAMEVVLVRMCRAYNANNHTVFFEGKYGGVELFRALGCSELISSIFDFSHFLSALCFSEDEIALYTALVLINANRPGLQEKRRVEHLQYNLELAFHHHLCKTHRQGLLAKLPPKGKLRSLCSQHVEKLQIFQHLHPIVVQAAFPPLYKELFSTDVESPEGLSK
#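 Stable Schneider cell line, Gal4 DNA-binding domain fused to ROR gamma, UAS-luciferase. Cmpd 1 hr RT → CuSO4 700 uM final → 20 hr RT → luciferase reagent 10 min → luminescence.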
# SW480 rereplic – inducers of DNA re-replication in SW480 colon cancer cells; hit rate 1.8% among 340,000; Potency, µM (doses to about 46.1 µM), for the others: top-dose re-replication activation, most hits filed as activators; SW480 DNA re-replication, Hoechst DNA content imaging, 48 h; further: % of control where 0% means no effect; nearly all actives have a fitted effect of over 55% in size
#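 Image-based DNA-content assay: after two days of treatment, nuclei were labelled with the DNA dye Hoechst and imaged, and hits were compounds raising the count of nuclei showing high fluorescence intensity.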
# Starred values were filed as active, the others as inactive; ? = inconclusive; / = no result shown; [ ] = dose if it differs, or a comment. The call rests on the fitted dose curve; in most records, active means well fitted curve in the direction sought with a large enough effect; inconclusive means small, poorly fitted or top-dose-only effect, or another doubt; inactive means no such curve, though single readings can be large; an effect the other way counts as inactive or inconclusive. Potency means the concentration at half of the fitted maximal effect.
SMILES,Gal4-VP16 FLuc,ELG1 repair inh,MCF10A rerep,RORg inh,SW480 rereplic
Cc1ccc2c(c1)C(=O)C(=O)N2CC(=O)Nc1ccccc1NC(=O)c1ccccn1,-15.0%,-11.0%,13µM*,-25.9%,18.4µM*
O=c1c2cn[nH]c2nc(SCc2c(F)cccc2F)n1-c1ccc(Cl)cc1,-1.3%,-23.5%,?,9.5%,15.4%
COc1ccc(NC(=O)CSCC(=O)N(C)Cc2ccc3c(c2)OCCO3)cc1,/,-3.4%,2.7%,/,0.9%
O=[N+]([O-])c1cc2c(cc1/C=N/Nc1nc(N3CCCC3)nc(N3CCCC3)n1)OCO2,-10.1%,?,4.0%,-17.7%[10 µM],-6.8%
Cc1ccc(Cn2c(C3CCCN3c3nc(C)cs3)nc3cc(C(F)(F)F)ccc32)cc1 (centres undefined),?,-23.6%,15.2%,3.55µM*,-1.1%
Cc1cc(C)n(CC(=O)O)n1,-2.7%,3.2%,0.8%,2.1%,-8.7%
N#CC1=C(N)N2C(=C(C#N)C1c1ccc(Br)cc1)Nc1ccccc12 (centres undefined),11.2µM*,2.91µM*,2.06µM*,?,16.4µM*
Cc1cc(C)n2nc(C)c(-c3ccccc3)c2n1,/,/,14.6%,/,-11.4%
Nc1nc2nc(-c3ccc(Cl)cc3)cc(C(F)(F)F)n2n1,8.8%,?,?,-2.9%,13µM*
CCCCCCCC/C=C/CCCCCCCC(=O)NCCOP(=O)(O)O,-8.4%,/,/,-10.8%,/
COc1ccc(NC(=O)c2nc[nH]c2C(=O)N2CCN(C(=O)OC(C)(C)C)CC2)cc1,?,-16.5%,2.9%,?,?
CCNc1ccccc(C(=O)/C=C/c2ccc3c(c2)OCO3)c1=O,?,-21.6%,?,7.94µM*,-13.8%
COc1ccccc1CN(C)C(=O)c1cc(-c2cc(OC)c(OC)c(OC)c2)nc2ccccc12,-9.1%,5.8µM*,?,24.9%,-2.2%
Cc1ccc(C)c(N2CCN(C(=O)CCc3nc(-c4ccccc4)no3)CC2)c1,/,3.6%,?,/,1.7%
O=C(Cc1cccc([N+](=O)[O-])c1)Nc1cccc(C(=O)N2CCCCC2)c1,/,16.4µM*,1.6%,/,-12.6%
CN1CCN(NC(=O)c2ccc(S(=O)(=O)N3CC4(C)CC3CC(C)(C)C4)cc2)CC1 (centres undefined),-4.8%,?,?,5.7%,18.4µM*
O=C(O)c1cc(-c2cccnc2)nc2ccccc12,-4.4%,?,?,6.3%,11.6%
O=C1N[C@@H](c2ccccc2)COC(=O)[C@@H](Cc2ccc(F)cc2)CC/C=C/C[C@@H]1CC(=O)N(CCO)Cc1ccccc1,/,25.9µM*,17.6%,/,-6.1%
CCOC(=O)N1CCN(C(=O)COC(=O)C2CCN(S(=O)(=O)c3c(Cl)cccc3Cl)CC2)CC1,/,-14.2%,4.7%,/,-10.7%
CCN(CC(=O)Nc1c(F)cccc1F)C(=O)CCc1nc2ccccc2c(=O)[nH]1,/,21.2%,-14.9%,/,29.1µM*
Cc1nnc(SCC(=O)Nc2nccs2)n1C(C)C,-9.0%,9.9%,-1.9%,1.9%,-10.2%
O=C(Nc1nnc(-c2ccc3c(c2)CCCC3)o1)C1COc2ccccc2O1 (centres undefined),7.94µM*,?,-2.4%,3.55µM*,0.7%
COc1cc(CNCc2ccccn2)ccc1OCc1c(Cl)cccc1Cl,20µM*,?,?,14.1µM*,?
CCOc1ccc(C(=O)O/N=C(\N)c2ccccn2)cc1,10µM*,?,-0.2%,4.47µM*,-6.4%
CN(C)S(=O)(=O)N(CC(=O)N1CCN(c2ccccc2F)CC1)c1ccccc1,3.7%,-3.2%,-3.5%,11.5%,-4.7%
SMILES,Gal4-VP16 FLuc,ELG1 repair inh,MCF10A rerep,RORg inh,SW480 rereplic
Cc1ccc(C)c2[nH]c(=O)c(CN(CCN3CCCC3)C(=O)Nc3cccc(Cl)c3)cc12,-1.0%,14.6µM*,4.2%,-21.8%,2.7%[9.22 µM]
Cn1nc(C(=O)OCC(=O)Nc2sccc2C(N)=O)c2ccccc2c1=O,-5.1%,-1.7%,1.7%,6.4%,-8.2%
Cc1ccsc1-c1n[nH]c(=S)n1C1CCCCC1,?,-9.9%,26.5%,3.55µM*,-1.8%
O=C(NC(=S)NCCO)c1sc2ccccc2c1Cl,-19.4%,?,23.1%,11.2µM*,-16.3%
C#CC(=O)N(c1cc(OC)ccc1OC)C(C(=O)NC1CCCC1)c1cccs1 (centres undefined),7.08µM*,23.1µM*,25.8%,4.47µM*,0.146µM*
C/C(CC(=O)NC1CCCCCC1)=N\NC(=O)c1cnccn1,8.4%,12.5%,-3.1%,-5.8%,0.517µM*
CCOC(=O)c1c(-c2ccc(-c3ccccc3)cc2)csc1NC(=O)CCN1CCOCC1,-3.9%,?,8.2µM*,-14.8%,23.0%
COCCCNC(=O)c1ccc(Cn2c(=O)c3ccccc3n(Cc3ccccc3C#N)c2=O)cc1,-9.6%,?,23.1µM*,11.7%,20.6%
Fc1ccccc1NC(=S)Nc1ccc(CN2CCOCC2)cc1,25.1%,15.0%,-3.1%,1.6%,-0.1%
Cc1ccc(S(=O)(=O)N2CCN(C(=O)COC(=O)c3ccc(Cl)c(S(N)(=O)=O)c3)CC2)c(C)c1,/,/,-5.0%,/,-7.8%
CC1(C)C(O)CC[C@]2(C)C1CC[C@@]1(C)C2C(=O)C=C2[C@@H]3C[C@@](C)(C(=O)O)CC[C@@]3(C)CCC21C (some centres undefined),3.4%,/,/,3.6%,/
O=C(CSc1nncs1)N1c2ccccc2Sc2ccccc21,9.4%,-27.9%,8.2µM*,0.1%[10 µM],20.6µM*
NC(=O)CC(NC(=O)c1ccc(Br)cc1)c1ccc(NCc2ccc(F)cc2)c([N+](=O)[O-])c1 (centres undefined),1.5%,-27.7%,?,26.1%,?
O=C(O)C1=CC[C@@H](c2ccc(Cl)cc2)N(S(=O)(=O)c2ccc(Cl)cc2)[C@H]1c1ccccc1,/,14.4%,2.0%,/,-22.7%
O=C1CCN(Cc2ccccc2)S(=O)(=O)c2ccc(C(F)(F)F)cc21,/,1.3%,?,/,-8.0%
CCOc1ccc(-c2nnc(SCC(=O)Nc3ccc4c(c3)c3ccccc3n4CC)n2N)cc1,22.4µM*,-25.1%,10.3µM*,?,?
Cc1ccc2oc(=O)c(/C=C(\O)c3ccco3)nc2c1,?,-3.0%,?,10µM*,-6.5%
Cc1cccc(-c2nc(CS(=O)CC(=O)NC3CCCC(C)C3C)c(C)o2)c1 (centres undefined),0.2%,0.0%,5.1%,-20.6%,-5.8%
C#CCOCCOCCOCCNc1nc(N2CCN(C(=O)[C@H](CCC(=O)O)n3cc(C(N)CO)nn3)CC2)nc(N2CCN(C(=O)[C@H](CCC(=O)O)n3cc(C(N)[C@H](C)CC)nn3)CC2)n1 (some centres undefined),2.4%,?,-2.8%,-9.2%,-15.6%

# Bioassay records from PubChem.
